These results are taken from PubChem BioAssay (Tox21).

Assay [1] in a line: A CellTox Green Cytotoxicity Assay to monitor cytotoxicity in HEK293 cells - 16 hour (AID 1224888). Note: nearly all actives have a fitted effect of over 35% in size. The method, boiled down:
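Homogeneous no-lysis format: HEK293 cell suspension mixed with CellTox Green reagent, seeded, incubated 5 h at 37 C/5% CO2, then dosed by pintool with compound in DMSO.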

Assay [2] can be described thus: A CellTox Green Cytotoxicity Assay to monitor cytotoxicity in HepG2 cells - 8 hour (AID 1224890). Note: nearly all actives have a fitted effect of over 45% in size. The method, boiled down:
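Fluorescent DNA-binding dye, 600 HepG2 cells/well, 5 h preincubation then compound in DMSO; same plates read at 0–40 h, 37 C.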

The nature of assay [3]: qHTS assay to identify small molecule antagonists of the estrogen receptor alpha (ER-alpha) signaling pathway using the BG1 cell line in the presence of 0.1 nM 17-beta-estradiol - cell viability counter screen (AID 1259241). Note: nearly all actives have a fitted effect of over 40% in size. The essentials:
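In this screen, hormone-deprived VM7Luc4E2 cells were seeded at 4,000 per well, dosed with compound and 0.1 nM estradiol final, and incubated 22 hr at 37C and 5% CO2; fluorogenic live-cell protease signal reported viability.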

A short description of assay [4]: qHTS assay to identify small molecule antagonists of the androgen receptor (AR) signaling pathway using the MDA cell line in the presence of 0.5 nM R1881 - cell viability counter screen (AID 1259242). Note: nearly all actives have a fitted effect of over 45% in size. The essentials: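 Human breast carcinoma MDA-kb2 cells, cultured without CO2, receive compounds alongside 0.5 nM (final) R1881 agonist. After 16 hr at 37C, viability is taken as live-cell protease signal.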

The target in assay [5] is Estrogen receptor (Homo sapiens) (UniProt P03372). As to the kind of experiment: qHTS assay to identify small molecule antagonists of the estrogen receptor alpha (ER-alpha) signaling pathway using the BG1 cell line in the presence of 0.1 nM 17-beta-estradiol (AID 1259244). Note: nearly all actives have a fitted effect of over 50% in size. The essentials:
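Seeding of stripped-serum-adapted VM7Luc4E2 cells, 24 h attachment, compound transfer, then 0.1 nM final 17beta-estradiol; after 22 h incubation, ONE-Glo reagent and luminescence reading.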
(In qHTS, concentration-response curves come from the screen itself.)

Assay [6] can be described thus: qHTS assay to identify small molecule HDAC inhibitors (AID 1259364). Note: potency is the fitted concentration of half-maximal effect.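 Note: wild-type HCT-116 cells with endogenous class I/II HDAC activity; nearly all actives have a fitted effect of over 45% in size.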 The method, boiled down: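 After a 2 hr compound incubation (37C, 5% CO2), HCT-116 cells seeded at 1,500/well the day before received HDAC-Glo reagent; signal read as luminescence after 30 min at room temperature.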
Assay [7] can be described thus: qHTS assay to identify small molecule HDAC inhibitors - cell viability counter screen (AID 1259365). Note: series mostly up to about 92 µM; nearly all actives have a fitted effect of over 50% in size. The method, boiled down: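 Measured quantity is CellTiter-Glo luminescence from wild-type HCT-116 cells after compound incubation of 2hr at 37C, 5% CO2; reagent developed 30min at room temperature.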
Assay [8] in a line: qHTS assay to identify small molecule agonists of the sonic hedgehog signaling (Shh) pathway - cell viability counter screen (AID 1259366). Note: nearly all actives have a fitted effect of over 50% in size. The essentials:
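In quantitative high-throughput format, 3T3 Gli1-Luc cells were exposed to compounds for 24hr and multiplexed for viability using CellTiter-Fluor, incubated 1hr at 37C before the fluorescence read.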

Assay [9] is described as follows: qHTS assay to identify small molecule antagonists of the sonic hedgehog signaling (Shh) pathway - cell viability counter screen (AID 1259367). Note: nearly all actives have a fitted effect of over 55% in size. The method, boiled down:
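Conditioned medium drove Shh signaling in 3T3 Gli1-Luc cells exposed to compounds at 37C and 5% CO2. Viability was determined from CellTiter-Fluor fluorescence, with reagent incubated 1 hr after 23 hr of treatment.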

Assay [10] is described as follows: qHTS assay to identify small molecule agonists of the sonic hedgehog signaling (Shh) pathway (AID 1259368; calls by dose curve;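 note: NIH/3T3-derived 3T3Gli1-Luc cells carrying a stable Gli1-driven firefly luciferase reporter; series mostly up to about 92 µM; nearly all actives have a fitted effect of over 15% in size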). The essentials:
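Stable NIH/3T3 Gli1-Luc reporter clone; 24 hr cpd exposure after a 4 hr settling period; luminescence endpoint.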

Assay [11] in a line: qHTS assay to identify small molecule antagonists of the sonic hedgehog signaling (Shh) pathway (AID 1259369; calls by dose curve; note: nearly all actives have a fitted effect of over 45% in size). The essentials:
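Gli1 transcriptional reporter (firefly Luc) in NIH/3T3 background, conditioned-medium activated. 24hr exposure, luminescence endpoint.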

The target in assay [12] is Estrogen receptor beta (Homo sapiens) (UniProt Q92731). In words: qHTS assay to identify small molecule agonists of the estrogen receptor beta (ER-beta) signaling pathway (AID 1259377; active = well fitted activation curve with a large enough effect in the signal ratio in the repeat runs, not every such curve was filed as active; the % refers to the signal ratio). The essentials:
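Reporter cells (HEK293T, ER-beta-UAS-bla) receive compounds or DMSO after a 6 hr pre-incubation. They then incubate 16 hr at 37C/5% CO2, and fluorescence from LiveBLAzer B/G substrate is measured after 2 hours at room temperature.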

The target is the same in assay [13]. In words: qHTS assay to identify small molecule antagonists of the estrogen receptor beta (ER-beta) signaling pathway (AID 1259378; active = well fitted inhibition curve with a large enough effect in the signal ratio in the repeat runs, not every such curve was filed as active; the % refers to the signal ratio; note: potency is the fitted concentration of half-maximal effect). The essentials:
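ER-beta-UAS-bla HEK293T (GripTite) cells in 2% charcoal-stripped FBS medium were preincubated 6 hr at 37C, dosed with compound, then stimulated with 1 nM E2 (final) for 16 hr; beta-lactamase reporter read by B/G FRET fluorescence after 2 hr substrate loading.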

The nature of assay [14]: qHTS assay to identify small molecule agonists of the androgen receptor (AR) signaling pathway in the presence of an antagonist - cell viability counter screen (AID 1259379).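 Note: MDA-kb2 human breast cancer cells carrying an MMTV luciferase reporter; series mostly up to about 92 µM; nearly all actives have a fitted effect of over 25% in size.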 The method, boiled down:
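Counter screen for cell viability run in parallel with the AR agonist-mode luciferase assay. MDA-kb2 cells were co-treated with nilutamide (3.0uM final) and compounds, then incubated 16 hr at 37C, and CellTiter-Fluor fluorescence was measured.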

For assay [15], the target named is Androgen receptor (Homo sapiens) (UniProt P10275). In words: qHTS assay to identify small molecule agonists of the androgen receptor (AR) signaling pathway in the presence of an antagonist (AID 1259381; calls by dose curve; note: nearly all actives have a fitted effect of over 15% in size). The method, boiled down:
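AR antagonist background: nilutamide 3.0uM final. Cell line: MDA-kb2, MMTV-driven luciferase, responsive to both AR and GR. Exposure 16hr, 37C, no CO2; ONE-Glo luminescence.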

A short description of assay [16]: qHTS RealTime-Glo MT Cell Viability Assay in HepG2 cells - 0 hour (AID 1224889). Note: nearly all actives have a fitted effect of over 50% in size. The essentials: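 HepG2 cells (600/well) were dispensed with RealTime-Glo reagents, incubated 5 h at 37 °C, then treated with compounds in DMSO for up to 40 h. Nonlytic NanoLuc luminescence reflecting viable cells was read at each stated time point.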
Assay [17] in a line: qHTS assay to identify small molecule phospholipidosis (PLD) inducers (AID 1259344; active = well fitted curve in the direction sought with a large enough effect; an effect the other way counts as inactive or inconclusive). The method, boiled down: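 After 4 h attachment on collagen I, HepG2 cells were dosed with compound alongside LipidTOX Red, kept 24 h at 37 C, fixed, and imaged for lamellar phospholipid pits.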
Assay [18] can be described thus: qHTS assay to identify small molecule agonists of the estrogen receptor beta (ER-beta) signaling pathway - cell viability counter screen (AID 1259380). Note: nearly all actives have a fitted effect of over 30% in size. The method, boiled down: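 In this qHTS counter screen, HEK293T cells carrying an ER-beta/UAS beta-lactamase reporter, grown in 2% charcoal-stripped FBS, received compound for 16 hr; ATP-based CellTiter-Glo luminescence was then read after 30 min at room temperature.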

Values without a mark were called inactive. Records with an inconclusive call do not appear. Activity calls are given as the source filed them. Unless noted, calls come from the whole dose curve; as a rule, active = well fitted curve in the direction sought with a large enough effect in the repeat runs; inconclusive = weak or mixed curves; inactive = no such curve, though single readings can be large; an effect the other way counts as inactive or inconclusive.

Estrogen receptor (Homo sapiens), sequence (P03372 whole entry, looked up): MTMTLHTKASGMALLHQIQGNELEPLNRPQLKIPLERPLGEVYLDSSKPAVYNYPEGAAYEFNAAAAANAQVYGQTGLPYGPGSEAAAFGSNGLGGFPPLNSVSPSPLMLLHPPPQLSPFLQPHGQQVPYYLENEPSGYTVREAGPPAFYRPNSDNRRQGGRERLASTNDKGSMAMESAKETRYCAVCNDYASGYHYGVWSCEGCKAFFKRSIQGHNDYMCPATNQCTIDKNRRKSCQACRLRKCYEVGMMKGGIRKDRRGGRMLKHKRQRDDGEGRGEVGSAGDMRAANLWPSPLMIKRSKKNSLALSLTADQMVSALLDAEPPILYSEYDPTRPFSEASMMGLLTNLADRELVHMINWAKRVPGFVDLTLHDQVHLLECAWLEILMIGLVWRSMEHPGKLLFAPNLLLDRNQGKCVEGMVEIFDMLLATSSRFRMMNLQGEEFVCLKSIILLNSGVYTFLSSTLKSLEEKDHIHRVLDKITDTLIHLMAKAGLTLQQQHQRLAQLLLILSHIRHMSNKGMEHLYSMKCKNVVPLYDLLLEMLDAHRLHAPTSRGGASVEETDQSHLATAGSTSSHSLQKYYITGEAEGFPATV
Estrogen receptor beta (Homo sapiens), sequence (Q92731 whole entry, looked up): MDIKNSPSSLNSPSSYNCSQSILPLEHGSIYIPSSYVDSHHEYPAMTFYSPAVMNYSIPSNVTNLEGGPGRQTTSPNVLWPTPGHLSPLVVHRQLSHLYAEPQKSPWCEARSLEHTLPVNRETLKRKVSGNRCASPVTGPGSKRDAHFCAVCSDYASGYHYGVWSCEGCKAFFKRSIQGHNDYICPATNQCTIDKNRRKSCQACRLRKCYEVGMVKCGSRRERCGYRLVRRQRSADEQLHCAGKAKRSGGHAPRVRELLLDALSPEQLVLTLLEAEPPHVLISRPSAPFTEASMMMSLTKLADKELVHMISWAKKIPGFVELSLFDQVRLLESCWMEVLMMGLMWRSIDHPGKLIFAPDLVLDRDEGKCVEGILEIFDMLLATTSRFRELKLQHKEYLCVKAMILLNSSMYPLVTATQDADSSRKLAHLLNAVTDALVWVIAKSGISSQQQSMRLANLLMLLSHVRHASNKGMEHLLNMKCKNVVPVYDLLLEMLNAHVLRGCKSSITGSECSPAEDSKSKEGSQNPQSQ
Androgen receptor (Homo sapiens), sequence (P10275 whole entry, looked up): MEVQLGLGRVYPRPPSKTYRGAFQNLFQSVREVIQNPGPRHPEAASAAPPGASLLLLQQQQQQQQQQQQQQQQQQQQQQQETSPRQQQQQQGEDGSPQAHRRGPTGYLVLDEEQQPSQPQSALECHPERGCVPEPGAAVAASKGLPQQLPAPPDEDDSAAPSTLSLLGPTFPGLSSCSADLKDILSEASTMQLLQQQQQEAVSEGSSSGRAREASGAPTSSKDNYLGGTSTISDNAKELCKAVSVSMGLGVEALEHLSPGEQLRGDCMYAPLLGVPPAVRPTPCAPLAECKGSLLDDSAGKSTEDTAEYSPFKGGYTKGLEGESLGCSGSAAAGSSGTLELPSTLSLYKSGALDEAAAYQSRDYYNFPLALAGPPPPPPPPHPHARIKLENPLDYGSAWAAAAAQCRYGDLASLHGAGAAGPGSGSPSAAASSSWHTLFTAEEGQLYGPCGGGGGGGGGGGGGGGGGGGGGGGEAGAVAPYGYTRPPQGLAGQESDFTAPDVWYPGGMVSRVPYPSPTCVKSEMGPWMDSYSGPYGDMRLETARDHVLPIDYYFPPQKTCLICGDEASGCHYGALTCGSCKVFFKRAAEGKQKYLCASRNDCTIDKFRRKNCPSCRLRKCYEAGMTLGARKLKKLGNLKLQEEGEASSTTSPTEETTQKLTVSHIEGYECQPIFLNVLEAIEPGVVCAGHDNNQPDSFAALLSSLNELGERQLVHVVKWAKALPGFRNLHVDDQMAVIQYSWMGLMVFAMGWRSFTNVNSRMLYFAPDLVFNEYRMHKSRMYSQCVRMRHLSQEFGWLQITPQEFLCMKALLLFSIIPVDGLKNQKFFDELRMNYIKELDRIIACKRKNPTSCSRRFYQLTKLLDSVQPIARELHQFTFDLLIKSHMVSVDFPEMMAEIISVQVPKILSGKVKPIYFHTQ

For the molecule `OC1(c2ccc(Cl)cc2)CCNCC1`, the Potency entry in [1], in assay [2], in [6], in assay [11], in assay [12] and in assay [13] was “inactive” throughout. In addition, the result in assay [3], in assay [4], in assay [5], in [7], in assay [8] and in [9] was inactive. Further, the outcome in assay [10], in assay [14] and in assay [15] was inactive.
`CC(=O)Nc1ccc(OC(=O)c2ccccc2OC(C)=O)cc1`: the Potency result in [16] and in [2] was “inactive” in each case. Moreover, the outcome in assay [3], in assay [4], in assay [5], in [17], in [7] and in [8] was inactive. The outcome in [9], in assay [10] and in assay [14] was inactive. For the same molecule, in assay [6], the Potency was 23.7 µM (active).
Turning to `CC(N)CCCC(C)(C)O` (stereo not drawn), the Potency result in [1], in assay [16], in [2], in assay [6], in assay [11] and in assay [12] was “inactive” each time. The Potency result in [13] is “inactive”. In addition, the result in assay [3], in assay [4], in assay [17], in [7], in assay [8] and in assay [9] was inactive. The molecule was called inactive in [10] and in assay [14].
In the case of `CCC(C)OC(C)CC` (stereo not drawn), the Potency result in assay [16], in [2], in assay [6], in assay [11] and in [12] was “inactive” in each case. In addition, the outcome in assay [3], in [4], in assay [5], in [7], in assay [8] and in assay [9] was inactive. Moreover, the molecule was classed as inactive in assay [10], in assay [14] and in assay [15]. For the same molecule, in assay [13], the Potency is 28.3 µM (active).
In the case of `NCC1(Cc2noc(=O)[nH]2)CCCCC1`, the Potency result in [1], in [16], in assay [2], in assay [6], in [11] and in assay [12] was “inactive” in each case. Further, the Potency result in [13] was “inactive”. Also, the result in [3], in assay [5], in assay [7], in [8], in [9] and in assay [10] was inactive. Besides, the outcome in [14] and in [18] was inactive.
With `CC(=O)C1C(=O)C=C(C)OC1=O` (stereo not drawn), the Potency result in assay [1], in [16], in [2], in assay [6], in [11] and in [12] was “inactive” in each case. Moreover, in assay [13], the Potency result is “inactive”. Also, the result in assay [3], in assay [5], in assay [7], in assay [8], in [9] and in [10] was inactive. Further, the result in assay [14] and in [18] was inactive.
`CN1CCOC(c2ccccc2)c2ccccc2C1` (stereo not drawn): the Potency entry in [1], in assay [16], in assay [2], in assay [6], in [11] and in assay [12] was “inactive” each time. In addition, in assay [13], the Potency entry is “inactive”. Further, the result in [3], in assay [17], in assay [7], in assay [8], in assay [9] and in assay [10] was inactive. Moreover, the outcome in assay [14] and in assay [18] was inactive.
As for `CCC(C(=O)OCCN1CCOC(c2ccccc2)C1C)c1ccccc1` (stereo not drawn), the Potency result in assay [1], in assay [16], in assay [2] and in assay [6] was “inactive” throughout. In addition, the outcome in assay [3], in [4], in [5], in assay [7], in assay [8] and in assay [9] was inactive. For the same molecule, the call in assay [10], in [14] and in assay [18] was inactive.
Turning to `CC/C(C)=N\O[Si](C)(O/N=C(\C)CC)O/N=C(\C)CC`, the Potency result in [1], in [16], in [2], in assay [6] and in assay [11] was “inactive” each time. Also, the outcome in assay [3], in assay [4], in [5], in assay [7], in assay [8] and in assay [9] was inactive. In addition, the call in assay [10] and in assay [14] was inactive.
